Consider 39 compounds from PubChem BioAssay (EPA / NIEHS).

Some structures have more than one record in an assay (separate samples or runs), and their calls can disagree. Active and inactive are the calls of the source. Rule for the calls: active = hit-call score of the fitted dose curve at least 0.9, where 1 is the maximum; inactive = score below 0.9.

Read-out in the assay: NAD(P)H dehydrogenase [quinone] 1 (NQO1), NQO1 (gene 1728)
The assay can be described thus: LTEA_HepaRG_NQO1: Life Technologies and Expression Analysis (LTEA) Assay for NAD(P)H dehydrogenase [quinone] 1 (NQO1) using HepaRG (AID 2283526). The settings on record: mRNA level, 48 h; actives raise or lower the signal. As to the method:
LTEA_HepaRG is a cell based, multiplexed-readout assay that uses HepaRG, a human liver cell line, with measurements taken at 48 hours after chemical dosing on a 96-well plate.LTEA_HepaRG_NQO1 is one of 102 assay component(s) measured in the LTEA HepaRG cell culture assay. It is a marker of Diseases associated with NQO1 include Tardive Dyskinesia and Childhood Leukemia.Data from the assay component LTEA_HepaRG_NQO1 was analyzed into 1 endpoint. This assay endpoint, LTEA_HepaRG_NQO1, was analyzed with bidirectional fitting relative to DMSO as the negative control and baseline of activity. Using a type of inducible reporter, measures of mRNA induction for gain or loss-of-signal activity can be used to understand regulation of transcription factor activity. To generalize the intended target to other relatable targets, this assay endpoint is annotated to the oxidoreductase intended target family, where the subfamily is quinone-acceptor.
A total of 1060 chemcials from the ToxCast library were tested in eight-point concentration-response experiments. Cell culture and cytotoxicity assays were conducted at Thermo Fisher Scientific's Custom Services facility (Madison, WI). A single lot of human HepaRG cells (Thermo Fisher Scientific, Frederick, MD) was used for the cell culture experiments. 96-well format collagen type I coated plates of human HepaRG cells were prepared using established methods. Briefly, cryopreserved HepaRG cells were thawed, plated at a density of approximately 100,000 cells/well in HepaRG Thaw, Plate, and General Purpose media (HPRG770, Thermo Fisher Scientific), and incubated for 48 hours. 0.5% DMSO was selected as vehicle control to balance the requisite need of DMSO in HepaRG cultures to maintain differentiation (for example, baseline metabolism, proportions of hepatocytes vs. cholangiocytes), while enabling further hepatic receptor pathway activation (for example, PXR and CAR) in response to chemical exposure. 48 hours after plating, the culture medium was replaced with HepaRG Serum-Free Incudtion Media. Cells were exposed to each test chemical in duplicate and maintained in CO2 incubators for another 48 hours. Chemical plates were thawed to room temperature and 200x concentrations of treatment groups were prepared. 8-point conentration-reponse curves were made with the highest exposure at 100 uM, followed by half-log dilutions, all in 0.5% DMSO. Each test plate contained variouse controls, induction positive controls (1mM phenobarbital), cytotoxicity positive controls ([…] aflatoxin B1), vehicle controls (0.5% DMSO), and total lysis controls (0.5% DMSO). Cell morphology images were taken using an Essen IncuCyte FLR automated microscope, with six 96-well plates imaged in about 24 minutes. Images were captured and exported and JPEG files. Spent culture media was transfered to black-well plates for the LDH assay, and remaining media was sorted at -80 C for later use. Cells were treated with RLT buffer and frozen until shipped for gene expression analysis. Total RNA was isolated from the cell suspension in 75 uL of Buffer RLT (Qiagen, Germantown, MD 20874) by Quintiles/Expression Analysis (Durham, NC) using a custom isolation procedure. Total RNA from each plate well was transferred to a preamplification plate. Fluidigm's 96.96 Dynamic ArrayTM (Fluidigm, Amsterdam, the Netherlands) technology was used for gene expression analyses by quantitative reverse transcription polymerase chain reaction (qRT-PCR, performed by Quintiles/Expression Analysis, Durham, NC)89. Standard TaqManTM Assays (Applied Biosystems/ThermoFisher Scientific, Foster City, CA) were used to assess the expression of 93 genes selected based on their selectivity and sensitivity to important hepatic receptors known to be modulated by environmental chemicals; importance in human hepatocyte functionality; and hepatotoxicity. […]
Regarding `CCCN(CCC)C(=O)SCC`, the result was inactive.

Turning to `OB(O)O`, the call was inactive.

Take `CC(C)(c1ccc(O)cc1)c1ccc(O)cc1`: the compound was classed as inactive.

Turning to `CCNc1nc(N)nc(Cl)n1`, the result was inactive.

With `CCSC(=O)N(CC(C)C)CC(C)C`, the compound was called inactive.

On to `CN(C)C(=O)Nc1ccc(Cl)c(Cl)c1`, for which the result was inactive.

Turning to `CCOC(=O)C(C)Oc1ccc(Oc2cnc3cc(Cl)ccc3n2)cc1` (stereo not given), the compound was classed as inactive.

For the compound `CC(C)CCCCCCc1ccc(O)cc1`, the compound was called inactive.

For the compound `O=C(O)c1ccccc1`, the result was inactive.

For `C#C[C@]1(O)CC[C@H]2[C@@H]3CCC4=CC(=O)CC[C@@H]4[C@H]3CC[C@@]21CC`, the outcome was inactive.

For `CSC(=O)c1cccc2nnsc12`, the compound was called inactive.

On to `O=C(O)C1(C(=O)Nc2ccc(Cl)cc2Cl)CC1`, for which the outcome was inactive.

Take `CCC(C)OC(=O)N1CCCCC1CCO` (stereo not given): the call was inactive.

In the case of `CCCCC(CC)COC(=O)c1ccccc1C(=O)O` (stereo not given), the call was inactive.

Turning to `Cc1nn(C)c(Oc2ccccc2)c1C=NOCc1ccc(C(=O)OC(C)(C)C)cc1`, the result was inactive.

For `COC(=O)c1ccc(I)cc1S(=O)(=O)NC(=O)Nc1nc(C)nc(OC)n1`, the compound was called inactive.

As to `CCN(Cc1c(F)cccc1Cl)c1c([N+](=O)[O-])cc(C(F)(F)F)cc1[N+](=O)[O-]`, the call was inactive.

Take `C[C@]12C[C@H](O)[C@H]3[C@@H](CCC4=CC(=O)CC[C@@]43C)[C@@H]1CC[C@@H]2C(=O)CO`: the compound was called inactive.

As to `C#CCOC(=O)[C@@H](C)Oc1ccc(Oc2ncc(Cl)cc2F)cc1`, the result was inactive.

In the case of `CC1(C)C(C=C(Cl)Cl)C1C(=O)OCc1cccc(Oc2ccccc2)c1` (stereo not given), the result was inactive.

In the case of `COC(=O)CSc1cc(N=c2sc(=O)n3n2CCCC3)c(F)cc1Cl`, the call was inactive.

With `CCOC(=O)c1ccc(O)cc1`, the result was inactive.

Consider `c1ccc2[nH]c(-c3cscn3)nc2c1`, for which the result was inactive.

For `c1ccc(Nc2ccccc2)cc1`, the compound was called inactive.

On to `CCOC(=O)NCCOc1ccc(Oc2ccccc2)cc1`, for which the result was inactive.

As to `CC(=O)S[C@@H]1CC2=CC(=O)CC[C@]2(C)[C@H]2CC[C@@]3(C)[C@@H](CC[C@@]34CCC(=O)O4)[C@H]12`, the outcome was inactive.

As for `CCOC(=O)COc1cc(-n2ncc(C(F)(F)F)c(C)c2=O)c(F)cc1Cl`, the outcome was inactive.

Consider `CC(C)(C)[C@@H](O)[C@@H](Cc1ccc(Cl)cc1)n1cncn1`, for which the result was inactive.

In general, AC50 refers to the concentration giving half of the maximal activity seen. With `Oc1ccc(C(c2ccc(O)cc2)C(Cl)(Cl)Cl)cc1`, the AC50 was 82.7 µM (active).

Regarding `CCCCOC(=O)[C@@H](C)Oc1ccc(Oc2ccc(C(F)(F)F)cn2)cc1`, the compound was called inactive.

Consider `O=C(c1ccc(O)cc1O)c1ccc(O)cc1O`, for which the compound was classed as inactive.

Take `C=CCOC(Cn1ccnc1)c1ccc(Cl)cc1Cl` (stereo not given): the AC50 was 50 µM (active).

As to `CCCCOC(=O)C(C)Oc1ccc(Oc2ccc(C(F)(F)F)cn2)cc1` (stereo not given), the outcome was inactive.

As to `N#CSCSc1nc2ccccc2s1`, the call was inactive.

As to `CCCCC(CC)CN1C(=O)C2C3C=CC(C3)C2C1=O` (stereo not given), the result was inactive.

On to `S=C(S)NCCNC(=S)S.[Mn+2].[S-]C([S-])=NCCN=C([S-])[S-].[Zn+2]`, for which the AC50 was 0.903 µM (active) and the compound was called inactive.

Consider `CCCOC(=O)NCCCN(C)C`, for which the call was inactive.

Turning to `CCCCCOC(=O)COc1cc(N2C(=O)C3=C(CCCC3)C2=O)c(F)cc1Cl`, the compound was classed as inactive.

As for `COC(=O)c1ccccc1C(=O)O`, the call was inactive.
